Test results taken from PubChem BioAssay (NCI).
About 83,000 compounds went through this panel and 20% of them were active in at least one assay; those are over-represented in the sample as a whole.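 Single-concentration screen, 48 h exposure, 96-well plates. Endpoint: percent growth. Below 10 = active.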 Unmarked numbers belong to inactive results. Active and inactive are the calls of the source.

Columns and labels:
Assay in all cases: NCI-60 one-dose screen, 48 h (100 = growth as untreated, 0 = no growth, -100 = all killed)
Settings in all cases: 10 µM unless noted
[1] = test system: DU-145 prostate
[2] = test system: K-562 leukemia
[3] = test system: MALME-3M melanoma
[4] = test system: MDA-MB-231 breast
[5] = test system: RXF 393 renal
[6] = test system: SF-268 CNS
[7] = test system: SF-295 CNS
[8] = test system: SF-539 CNS
[9] = test system: UACC-257 melanoma
[10] = test system: M14 melanoma

Compound | growth [1] | growth [2] | growth [3] | growth [4] | growth [5] | growth [6] | growth [7] | growth [8] | growth [9] | growth [10]
CCOC(=O)c1sc2ncc(-c3ccc(OC)cc3)n2c1C | 105% | 91.2% | 101% | 92.4% | 111% | 98.1% | 96.4% | 91.8% | 105% | 95.3%
O=[N+]([O-])c1ccc(Cl)c(-c2cc(CCCCO)on2)c1 | 111% | 102% | 102% | 103% | 99.2% | 99.3% | 111% | 96.7% | 117% | 110%
CC1(C)C2CC1C1(/C=N\Nc3ccccc3)C(C2)C(C#N)(C#N)C1(C#N)C#N (stereo not given) | 101% | 84.9% | 97.7% | 75.8% | 103% | 86.3% | 104% | 107% | 98.9% | 83.6%
Cc1ccc(C2CC(c3ccc(Nc4ccnc5cc(Cl)ccc45)cc3)=NN2C=O)cc1 (stereo not given) | 68.4% | 16.2% | 46.5% | 66.2% | 61.7% | 48.5% | 31.2% | 91% | 79.8% | 45.8%
CCc1ccc2nc(NC(=O)Cc3csc(NC(=O)c4ccco4)n3)sc2c1 | 67% | 64.5% | 59.6% | 67.9% | 73.1% | 43.3% | 77.6% | 34.8% | 101% | 96.7%
CN1CCN(c2ccc(-c3cnc4c(-c5csc6ccccc56)cnn4c3)cc2)CC1 | 9.16% (active) | 3.45% (active) | -70.1% (active) | -25.3% (active) | -66.4% (active) | -15.8% (active) | -49.7% (active) | -86.4% (active) | -76.3% (active) | -71.8% (active)
CCCCNC(=O)Oc1ccc(/C(=C(\C)c2ccc(Cl)cc2)c2ccc(OCCN(CC)CC)cc2)cc1 | 81.7% | 8.22% (active) | 65.1% | 70.2% | 79.4% | 65.5% | 85.2% | 71.7% | -1.69% (active) | 22.6%
COc1cc(/C=N/NC(=O)c2ccc(C)nc2)cc(OC)c1OC | 114% | 52.2% | 97.3% | 107% | 90% | 104% | 97.4% | 97.6% | 74.3% | 108%
Cc1cc(O)c(C2=NN(c3ccc(S(N)(=O)=O)cc3)C(c3ccccc3O)C2)cc1Cl (stereo not given) | 1.2% (active) | -36.6% (active) | 21.8% | 4.16% (active) | -10.3% (active) | 10.8% | 58.5% | -21.2% (active) | 66.5% | -68.5% (active)
c1cc(NCCc2ccncc2)nc(-n2cnc3ccccc32)c1 | 85.7% | 88.6% | 103% | 98.2% | 82.7% | 82.3% | 105% | 90.3% | 93.8% | 94%
C=C1C(=O)O[C@H]2[C@H]1CC/C(COC(=O)CCSSCCC(=O)OC/C1=C/CC[C@@]3(C)O[C@H]3[C@H]3OC(=O)C(=C)[C@@H]3CC1)=C\CC[C@@]1(C)O[C@@H]21 | 10.7% | -1.59% (active) | -27.1% (active) | -83.7% (active) | -93.6% (active) | 24.8% | 72.9% | -63.4% (active) | -7.74% (active) | -10.1% (active)
O=C(N/N=C/[C@H](O)[C@H](O)[C@H](O)CO)c1ccc(NC(=O)c2cccnc2)cc1 | 111% | 105% | 108% | 94.5% | 107% | 98.6% | 101% | 98.5% | 99.8% | 102%
CC1Cc2ccccc2N1NC(=O)c1ccc(Cl)c(S(N)(=O)=O)c1 (stereo not given) | 108% | 103% | 94.2% | 104% | 108% | 106% | 101% | 105% | 102% | 98.2%
CCOC(=O)c1c(C)oc2ncnc(N3CCN(C(=O)COc4ccc(C(C)(C)C)cc4)CC3)c12 | 87.5% | 53.5% | 70.2% | 80.5% | 92.1% | 91% | 79.9% | 96.1% | 78.4% | 74.5%
O=C(N=c1oc2ccccc2cc1-c1cc2ccccc2[nH]1)Nc1ccc(Cl)cc1 | 99.2% | 88.8% | 99.2% | 79.5% | 116% | 99.3% | 111% | 90.6% | 108% | 79.6%
CSc1ncccc1C(=O)OCC(=O)Nc1oc(C)c2c(C)n[nH]c(=O)c12 | 103% | 87.8% | 106% | 109% | 92.1% | 105% | 95% | 99.7% | 103% | 110%
Cn1cc(-c2cc3ncnc(Nc4ccc(CC(=O)Nc5cc(C(C)(C)C)on5)cc4)c3s2)cn1 | 29.9% | 11.1% | 43.4% | 34.4% | 19.3% | 31.6% | 49.9% | 15.7% | 59.3% | 21.1%
COc1cc(/C=C2\C(=O)Nc3ccc(Br)cc32)cc(OC)c1OC | 91.8% | 32.6% | 88.6% | 65.5% | -13.6% (active) | 84% | 68.6% | 85.6% | 17.2% | 79.2%
COc1ccc(NC2=C(Br)C(=O)C(C)=C(C)C2=O)cc1 | 106% | -2.92% (active) | 94.4% | -55.4% (active) | 102% | 98% | 98.9% | 90.6% | 72.8% | 97%
COc1ccc2sc3c(NCCO)nc4ccccc4c3c(=O)c2c1 | 106% | 76.7% | 104% | 85.3% | 104% | 100% | 100% | 86.1% | 109% | 104%
COc1ccc(/C=C/c2c(C(=O)/C=C/c3ccc(Cl)cc3)c(C)nc3ccccc23)cc1 | 13.8% | 9.27% (active) | 28% | 34.1% | -18.6% (active) | 58.7% | 42.2% | 14.4% | 38.8% | 14.7%
Cc1ccc(/C=C(\C#N)n2nc3cccc(F)c3n2)cc1 | 97.8% | 80.5% | 93% | 98.3% | 89.7% | 93.4% | 92.8% | 92.6% | 97.7% | 98.2%
CC(=O)CC[C@H]1C(=O)N[C@@H](C(C)C)C(=O)N[C@@H](Cc2cc(O)cc(F)c2)C(=O)N2CCC[C@H](N2)C(=O)O[C@H](/C(C)=C/C=C/C(=O)OC(C)(C)C)C/C=C/C=C/[C@H](O)[C@H](C)[C@H]1O | 42.6% | 21.6% | 73.6% | 47.5% | -5.28% (active) | 54.4% | 50.2% | 66.8% | 53% | 54.9%
O=c1ccn(Cc2cn(-c3c4ccccc4nc4ccccc34)nn2)c(=O)[nH]1 | 74.6% | 33.1% | 98.6% | 89.4% | 98.2% | 99.6% | 106% | 101% | 85.6% | 98.4%
